Test results as given in PubChem BioAssay (EPA / NIEHS).
Activity calls are given as the source filed them. The calls were made as follows: active = hit-call score of the fitted dose curve at least 0.9, where 1 is the maximum; inactive = score below 0.9.

Legend:
[1] = read-out: Interleukin-1 alpha (IL1a), IL1A (gene 3552); experiment: BSK_KF3CT_IL1a: BioMAP Diversity Plus: KF3CT Assay for Interleukin-1 alpha (IL1a) Biomarker Activity (AID 2283070); conditions: primary human keratinocytes with fibroblasts; actives raise or lower the signal
How it was run: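 Human keratinocyte plus foreskin fibroblast primary co-culture, sampled 24 h after chemical dosing. IL-1a measured by ELISA; responses fitted bidirectionally against DMSO baseline (negative control), so gain or loss of signal both count.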

[2] = read-out: TIMP metallopeptidase inhibitor 2 (TIMP2), TIMP2 (gene 7077); experiment: BSK_KF3CT_TIMP2: BioMAP Diversity Plus: KF3CT Assay for TIMP metallopeptidase inhibitor 2 (TIMP2) Biomarker Activity (AID 2283071); conditions: primary human keratinocytes with fibroblasts; actives raise or lower the signal
How it was run: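 Cells: human keratinocytes co-cultured with foreskin fibroblasts. Treat with chemical, 24 h. Measure TIMP-2 by ELISA; fit curves bidirectionally vs DMSO baseline.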

[3] = read-out: Transforming growth factor beta 1 (TGFb1), TGFB1 (gene 7040); experiment: BSK_KF3CT_TGFb1: BioMAP Diversity Plus: KF3CT Assay for Transforming growth factor beta 1 (TGFb1) Biomarker Activity (AID 2283072); conditions: primary human keratinocytes with fibroblasts; actives raise or lower the signal
How it was run: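 Primary human skin cells (keratinocytes, foreskin fibroblasts) were co-cultured, exposed to test chemical and sampled at 24 h. TGF-b1 levels were measured by ELISA and fitted bidirectionally relative to DMSO.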

[4] = read-out: C-C motif chemokine 2 (Homo sapiens) (UniProt P13500); experiment: BSK_KF3CT_MCP1: BioMAP Diversity Plus: KF3CT Assay for Monocyte Chemoattractant Protein 1 (MCP1/CCL2) Biomarker Activity (AID 2283073); conditions: primary human keratinocytes with fibroblasts; actives raise or lower the signal
How it was run: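 Keratinocytes and foreskin fibroblasts were co-cultured, dosed with chemical, and sampled 24 h later. MCP-1 was quantified by ELISA, and the endpoint was analyzed with bidirectional fitting using DMSO as negative control.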

[5] = read-out: Matrix Metallopeptidase 9 (MMP9), MMP9 (gene 4318); experiment: BSK_KF3CT_MMP9: BioMAP Diversity Plus: KF3CT Assay for Matrix Metallopeptidase 9 (MMP9) Biomarker Activity (AID 2283074); conditions: primary human keratinocytes with fibroblasts; actives raise or lower the signal
How it was run: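 Keratinocyte plus foreskin fibroblast human primary skin co-culture was dosed with chemical and MMP-9 was quantified by ELISA 24 h later. Bidirectional curve fitting used DMSO as negative control and activity baseline.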

[6] = read-out: urokinase plasminogen activator (uPA), PLAU (gene 5328); experiment: BSK_KF3CT_uPA: BioMAP Diversity Plus: KF3CT Assay for urokinase plasminogen activator (uPA) Biomarker Activity (AID 2283075); conditions: primary human keratinocytes with fibroblasts; actives raise or lower the signal
How it was run: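 Human keratinocyte plus foreskin fibroblast primary co-culture exposed to chemical for 24 h. uPA levels were quantified by ELISA, and activity was fitted bidirectionally against a DMSO negative-control baseline.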

[7] = read-out: E-selectin (Homo sapiens) (UniProt P16581); experiment: BSK_LPS_Eselectin: BioMAP Diversity Plus: LPS Assay for Eselectin Biomarker Activity (AID 2283077); conditions: primary human HUVEC with PBMC; actives raise or lower the signal
How it was run: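 Signal of E-selectin, detected by ELISA, served as the endpoint; cells were umbilical vein endothelium with PBMC, read 24 h after treatment. DMSO defined baseline, and both increases and decreases were fitted.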

[8] = read-out: Interleukin-8 (IL8), CXCL8 (gene 3576); experiment: BSK_LPS_IL8: BioMAP Diversity Plus: LPS Assay for Interleukin-8 (IL8) Biomarker Activity (AID 2283078); conditions: primary human HUVEC with PBMC; actives raise or lower the signal
How it was run: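 Endothelial cells and PBMC from human donors are co-cultured, treated with chemicals and LPS, then assayed for IL-8 by ELISA after 24 h. Parallel SRB staining (0.1% SRB after 10% TCA fixation, 560 nm) flags cytotoxicity.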

[9] = BSK_LPS_SRB: Viability Assessment in the BioMAP Diversity Plus: LPS Assay (AID 2283079); conditions: primary human HUVEC with PBMC;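 also: total protein by sulforhodamine B absorbance as a cytotoxicity measure; measured one day after compound addition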
How it was run: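 Overt cytotoxicity was gauged by sulforhodamine B total-protein staining in a primary human vascular endothelial and mononuclear cell co-culture 24 h post-dosing. Activity was fitted in both directions relative to DMSO.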

[10] = read-out: Interleukin-1 alpha (IL1a), IL1A (gene 3552); experiment: BSK_LPS_IL1a: BioMAP Diversity Plus: LPS Assay for Interleukin-1 alpha (IL1a) Biomarker Activity (AID 2283080); conditions: primary human HUVEC with PBMC; actives raise or lower the signal
How it was run: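 Measured: IL-1 alpha via ELISA at 24 h in LPS-activated human umbilical vein endothelium–PBMC co-culture. Baseline: DMSO, bidirectional fitting.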

[11] = read-out: Monocyte Chemoattractant Protein-1 (MCP1), CCL2 (gene 6347); experiment: BSK_LPS_MCP1: BioMAP Diversity Plus: LPS Assay for Monocyte Chemoattractant Protein-1 (MCP1) Biomarker Activity (AID 2283081); conditions: primary human HUVEC with PBMC; actives raise or lower the signal
How it was run: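 LPS-stimulated HUVEC/PBMC co-culture; chemical, 24 h; MCP-1 by ELISA; bidirectional fit vs DMSO; cytotoxicity via SRB (0.1% stain, 10% TCA fix, 560 nm) in parallel wells.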

[12] = BSK_LPS_PGE2: BioMAP Diversity Plus: LPS Assay for Prostaglandin E2 (PGE2) Biomarker Activity (AID 2283082); conditions: primary human HUVEC with PBMC; actives raise or lower the signal
How it was run: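 LPS-activated HUVEC/PBMC co-culture; cmpd dosed, 24 h; PGE2 by ELISA; bidirectional fit vs DMSO; SRB (0.1%, TCA-fixed, 560 nm) in parallel plates for overt cytotox.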

[13] = read-out: Macrophage colony-stimulating factor (MCSF), CSF1 (gene 1435); experiment: BSK_LPS_MCSF: BioMAP Diversity Plus: LPS Assay for Macrophage colony-stimulating factor (MCSF) Biomarker Activity (AID 2283083); conditions: primary human HUVEC with PBMC; actives raise or lower the signal
How it was run: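 Compound is added to a human vascular primary co-culture of umbilical vein endothelium and blood mononuclear cells. After 24 h, M-CSF is quantified by ELISA. Signal changes are fitted in both directions against DMSO.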

[14] = read-out: Tissue Factor, F3 (gene 2152); experiment: BSK_LPS_TissueFactor: BioMAP Diversity Plus: LPS Assay for Tissue Factor Biomarker Activity (AID 2283084); conditions: primary human HUVEC with PBMC; actives raise or lower the signal
How it was run: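 In this co-culture system of umbilical vein endothelium with PBMC, stimulated with LPS, cell-surface CD142 is detected by ELISA at 24 h. Endpoint values derive from bidirectional fitting, DMSO serving as baseline.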

[15] = read-out: Tumor necrosis factor (Homo sapiens) (UniProt P01375); experiment: BSK_LPS_TNFa: BioMAP Diversity Plus: LPS Assay for Tumour Necrosis Factor alpha (TNFa) Biomarker Activity (AID 2283085); conditions: primary human HUVEC with PBMC; actives raise or lower the signal
How it was run: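 Read-out is ELISA of TNFa in primary human endothelial cell–PBMC co-cultures at 24 h after compound. Activity in either direction was fitted against DMSO.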

[16] = read-out: Vascular cell adhesion molecule 1 (VCAM1), VCAM1 (gene 7412); experiment: BSK_LPS_VCAM1: BioMAP Diversity Plus: LPS Assay for Vascular cell adhesion molecule 1 (VCAM1) Biomarker Activity (AID 2283086); conditions: primary human HUVEC with PBMC; actives raise or lower the signal
How it was run: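 HUVEC + PBMC co-culture, LPS system; compound 24 h; VCAM-1 by ELISA; bidirectional fit vs DMSO control; parallel SRB (0.1%, TCA-fixed, 560 nm) for cytotoxicity.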

CD40, CD40 (gene 958) [17] = experiment: BSK_SAg_CD40: BioMAP Diversity Plus: SAg Assay for CD40 Biomarker Activity (AID 2283088); conditions: primary human HUVEC with PBMC; actives raise or lower the signal
How it was run: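 Fluorescence ELISA read-out of CD40 from umbilical vein endothelium plus peripheral blood mononuclear cells, sampled 24 h after dosing. Values come from bidirectional curve fitting with DMSO as baseline.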

CD69, CD69 (gene 969) = experiment: BSK_SAg_CD69: BioMAP Diversity Plus: SAg Assay for CD69 Biomarker Activity (AID 2283089); conditions: primary human HUVEC with PBMC; actives raise or lower the signal
How it was run: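 HUVEC co-cultured with PBMC were dosed with chemical, and CD69 was measured by ELISA with fluorescence read-out 24 h later. Bidirectional curve fitting used DMSO as negative control and activity baseline.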

CD40, CD40 (gene 958) [18] = experiment: BSK_LPS_CD40: BioMAP Diversity Plus: LPS Assay for CD40 Biomarker Activity (AID 2283076); conditions: primary human HUVEC with PBMC; actives raise or lower the signal
How it was run: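 CD40 signal, measured by ELISA, is fitted in both directions relative to DMSO vehicle. The system is an LPS-driven human vascular primary co-culture of endothelial cells and PBMC, sampled 24 h after compound addition.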

CD38, CD38 (gene 952) = experiment: BSK_SAg_CD38: BioMAP Diversity Plus: SAg Assay for CD38 Biomarker Activity (AID 2283087); conditions: primary human HUVEC with PBMC; actives raise or lower the signal
How it was run: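 Human HUVEC plus PBMC co-culture stimulated with superantigen; CD38 measured by ELISA 24 h after chemical dosing. Fluorescence read-out, bidirectional fit against DMSO; cytotoxicity tracked in parallel by SRB and Alamar Blue.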

Measured: outcome

E-selectin (Homo sapiens), sequence (P16581 whole entry, looked up): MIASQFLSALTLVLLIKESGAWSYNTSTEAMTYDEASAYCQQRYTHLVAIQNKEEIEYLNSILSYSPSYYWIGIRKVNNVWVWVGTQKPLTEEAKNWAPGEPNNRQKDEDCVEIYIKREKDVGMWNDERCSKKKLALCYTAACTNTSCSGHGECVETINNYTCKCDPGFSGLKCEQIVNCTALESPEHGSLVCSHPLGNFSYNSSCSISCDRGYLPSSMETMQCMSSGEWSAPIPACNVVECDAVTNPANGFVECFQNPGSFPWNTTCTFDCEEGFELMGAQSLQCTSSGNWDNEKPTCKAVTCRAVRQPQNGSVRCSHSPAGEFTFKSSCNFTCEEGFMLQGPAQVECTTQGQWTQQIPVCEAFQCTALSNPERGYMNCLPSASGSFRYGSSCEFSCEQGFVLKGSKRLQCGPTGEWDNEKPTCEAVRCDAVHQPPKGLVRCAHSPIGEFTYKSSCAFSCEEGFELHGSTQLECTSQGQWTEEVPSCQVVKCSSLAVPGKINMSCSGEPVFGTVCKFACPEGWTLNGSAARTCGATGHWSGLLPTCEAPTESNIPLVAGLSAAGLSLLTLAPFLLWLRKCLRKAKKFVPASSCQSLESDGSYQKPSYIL
Tumor necrosis factor (Homo sapiens), sequence (P01375 whole entry, looked up): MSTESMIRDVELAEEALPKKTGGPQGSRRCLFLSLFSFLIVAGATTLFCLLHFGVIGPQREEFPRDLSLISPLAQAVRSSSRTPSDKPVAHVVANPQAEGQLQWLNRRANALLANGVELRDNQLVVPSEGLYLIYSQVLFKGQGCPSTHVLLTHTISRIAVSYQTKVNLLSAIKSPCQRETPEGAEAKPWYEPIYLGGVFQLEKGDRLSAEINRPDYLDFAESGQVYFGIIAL

CCCCc1ccccc1
not listed: CD40, CD40 (gene 958) [18] | CD38, CD38 (gene 952)
inactive: all other assays above

O=[N+]([O-])c1ccccc1
not listed: [4]
inactive: all other assays above

N#Cc1cc([N+](=O)[O-])ccc1N
not listed: CD40, CD40 (gene 958) [18]
inactive: all other assays above

c1ccc(OP(Oc2ccccc2)Oc2ccccc2)cc1
not listed: CD40, CD40 (gene 958) [18]
inactive: all other assays above

CN(C)C(=O)Cl
not listed: [4]
inactive: all other assays above

Nc1ccc(Cl)cc1
not listed: CD40, CD40 (gene 958) [18] | CD38, CD38 (gene 952)
inactive: all other assays above
